# Screens deposited in PubChem BioAssay by National Center for Advancing Translational Sciences (NCATS).
# In the library only some 3.7% were active in any assay of this set; here they are far more common.
# A549 viability: A549 cytotoxicity, counter-screen for Nrf2 inhibitors; A549 ARE-Fluc cells, CellTiter-Fluor viability, 18-24 h; Potency, µM (titrated, usually from 46 µM), for the others: top-dose activity change, negative = cytotoxicity, actives largely listed as inhibitors; hit rate 0.16% among 390,000; AID 504648; note: % is set by controls: 0 for no effect and ±100 for the full control effect
#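 A549 ARE_Fluc cells in 5% FBS OPTI-MEM were exposed to compounds in concentration-response for 18-24 h at 37 deg C. Viability was read by CellTiter-Fluor fluorescence (Ex 405/Em 525) after 30 min, before the luciferase read.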
# Nrf2 inh: blocks Nrf2 signaling; Potency, µM (top dose mostly 46 µM), without a hit: at the top dose activity change, negative = inhibition, most hits filed as inhibitors; A549 ARE-Fluc reporter, luciferase luminescence, 18-24 h; AID 504444; hit rate 2.1% among 360,000; note: % is set by controls: 0 for no effect and ±100 for the full control effect; nearly all actives have a fitted effect of over 60% in size
#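 Nrf2 function is reported as luminescence of an ARE-controlled luciferase in A549 cells. Compounds were tested at several concentrations, and a CellTiter-Fluor read on the same wells flagged cytotoxicity.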
# Nrf2 activator: activators of Nrf2 (ARE) signaling; AREc32 ARE-luciferase reporter (MCF7-derived line), luminescence, 24 h; Potency, µM (titrated, usually from 46.1 µM), inactives show top-dose activation, actives largely listed as activators; hit rate 0.31% among 410,000; note: % of control where 0% means no effect; nearly all actives have a fitted effect of over 65% in size
#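 Steps: seed AREc32_Fluc cells (1000/well, 5% FBS OPTI-MEM); incubate overnight at 37 deg C; add 23 nL compound; incubate 24 hr; add Steady-Glo; hold 30 min RT; read luminescence.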
# ELG1 DNA repair: ELG1-dependent DNA repair inhibition. HEK293T ELG1-luciferase reporter, luminescence, 16 h; DNA damage induced by 5-fluorouridine. Potency, µM (top dose mostly 46.1 µM), for inactives: top-dose activity change, negative = inhibition, hits mostly inhibitors. hit rate 2.3% among 330,000. AID 504467; note: % is set by controls: 0 for no effect and ±100 for the full control effect; nearly all actives have a fitted effect of over 55% in size
#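 5-Fluorouridine DNA damage + compound/DMSO, 2,000 cells/well, 16 h, 37 °C/5% CO2. ONE-Glo, 30 min RT, luminescence. Readout = decrease in reporter signal.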
# * hit, by the source's call; ? = inconclusive; . = not tested or not shown. Calls come from the whole dose curve; as a rule, active = well fitted curve in the direction sought with a large enough effect; inconclusive = small, poorly fitted or top-dose-only effect, or another doubt; inactive = no such curve, though single readings can be large; an effect the other way counts as inactive or inconclusive. Potency is the fitted concentration of half-maximal effect.
SMILES,A549 viability,Nrf2 inh,Nrf2 activator,ELG1 DNA repair
COc1cccc(N2CCN(C(=O)c3oc4ccccc4c3NC(=O)Cc3ccc(OC)c(OC)c3)CC2)c1,-16%,28%,0%,16µM*
CC(C)(C)c1nnc(NC(=O)CCS(=O)(=O)c2ccccc2)s1,0%,-10%,16µM*,6%
CC(C)Cn1nc(C(=O)Nc2cccc(C(=O)NC3CC3)c2)c2ccccc2c1=O,0%,-12%,4%,16µM*
Cc1cccc(N2CCN(CC(=O)Nc3ccccc3[N+](=O)[O-])CC2)c1C,-11%,21µM*,0%,4%
Cn1nc(C(F)(F)F)c2cc(C(=O)Nc3ccc(F)cc3)sc21,?,?,0%,?
O=C1c2ccccc2C(=O)c2cc(S(=O)(=O)Nc3cccc4cccnc34)ccc21,-19%,5.2µM*,.,.
COc1ccc(C(=O)NC(=S)N(Cc2ccccc2)Cc2ccccc2)cc1,-23%,18µM*,5%,?
Cc1ccc(-n2c(=O)c3c(c4cc(C)ccc4n3C)n(Cc3ccc(F)cc3)c2=O)cc1,-1%,?,-1%,.
COc1ccccc1NC(=O)CN1C(=O)C(c2ccc(F)cc2)=NC12CCCCC2,-6%,16µM*,4%,.
O=C(Cn1nnc(-c2ccc(CN3CCOCC3)cc2)n1)Nc1nc(-c2ccccc2)cs1,-1%,16µM*,2%,?
CCc1nnc(SCC(=O)NC2CC2)n1CC,7%,0%,-1%,8%
Cc1ccc2nsnc2c1S(=O)(=O)Nc1cccc2nsnc12,-18%,-18%,0%,0%
CC1(O)c2ccccc2C(=O)N1CCc1ccccc1F (stereo not given),4%,?,7.1µM*,?
Nc1c(C(=O)NC2CC2)c2nc3ccccc3nc2n1-c1ccc2c(c1)OCO2,-11%,.,4%,16µM*
CN(C)c1ccc(C=c2c3ccccc3n3c2c2c([n+]3C)CCCC2)cc1,21µM*,6.5µM*,-3%,.
CN1CCN(CC(=O)Nc2ccccc2[N+](=O)[O-])CC1,9%,2%,0%,5%
CC(C)Cn1c(N)c(C(=O)COC(=O)c2ccccc2Cl)c(=O)n(C)c1=O,3%,-9%,0%,?
CCCOc1ccc(C(=O)C(CN2CCCC2)c2ccccc2)cc1 (stereo not given),-8%,-29%,?,18µM*
CCn1c(C)c(C2=CCN(S(=O)(=O)c3ccccc3)CC2)c2ccccc21,11%,-10%,0%,-8%
O=C(Nc1cccc(Cl)c1)C1C2CCC3C(CCC21)C3(Cl)Cl (stereo not given),-15%,?,0%,26µM*
Cc1ccc(/C=C/C(=O)OCn2nnc3ccccc3c2=O)o1,3%,-17%,5%,12%
CCOC(=O)c1cc(C)sc1NC(=O)CN1CCN(C(=O)c2ccco2)CC1,-7%,-19%,0%,3%
CCOC(=O)C1=C(CS(=O)(=O)c2ccc(C)cc2)NC(=O)NC1c1ccc(O)c(OC)c1 (stereo not given),-4%,1%,0%,-10%
CCOC(=O)c1[nH]c2ccc(F)cc2c1NC(=O)CN1CCc2cc(OC)c(OC)cc2C1,.,.,.,6.5µM*
CCOC(=O)N1CCN(C(=O)CSc2ccc(-c3ccc(OC)c(OC)c3)nn2)CC1,3%,-27%,1%,?
SMILES,A549 viability,Nrf2 inh,Nrf2 activator,ELG1 DNA repair
CCCSc1ccc([C@H]2N[C@@](C)(C(=O)OC)[C@H]3C(=O)N(C)C(=O)[C@@H]23)cc1,0%,-28%,0%,-4%
O=C(NNC(=O)c1cc(Cl)ccc1[N+](=O)[O-])c1csc(N2CCOCC2)n1,-5%,-19%,3%,11%
CC(=O)c1cccc(N=c2scc(-c3ccc(S(=O)(=O)N4CCOCC4)cc3)n2CCO)c1,-1%,15µM*,8%,?
CCn1c2ccccc2c2c3ncc4cccn4c3ccc21,13%,?,13µM*,?
CCOC(=O)c1c(-c2ccc(OC)cc2)oc2ccc(OCc3ccc(Br)cc3)cc12,6%,11%,1%,.
CC(C)Cc1ccc(C(C)/C=C2/CCC(CN3CCCCC3)C2=O)cc1 (stereo not given),17%,-8%,13µM*,.
CC1CCCCC1NC(=O)NC(=O)CCl (stereo not given),-10%,0%,14µM*,21µM*
